Results as given in PubChem BioAssay (EPA / NIEHS).
“And” between values parts separate entries of the source, which are not always exact repeats. Equal entries are not always repeated. Where a structure was tested more than once in an assay, its records may differ in their call. The source made the active and inactive calls. Rule for the calls: active = hit-call score of the fitted dose curve at least 0.9, where 1 is the maximum; inactive = score below 0.9.

Read-out: Thyroid Hormone Responsive (THRSP), THRSP (gene 7069)
Assay: LTEA_HepaRG_THRSP: Life Technologies and Expression Analysis (LTEA) Assay for Thyroid Hormone Responsive (THRSP) using HepaRG (AID 2283536)
Conditions: mRNA level, 48 h; actives raise or lower the signal
Method in brief: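 Differentiated human HepaRG cells were exposed in duplicate for 48 h in serum-free induction medium to eight concentrations (top 100 uM, half-log steps, 0.5% DMSO). Expression was quantified by TaqMan qRT-PCR, normalized to ACTB, GAPDH and POLR2A, with bidirectional fitting against DMSO.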

Sequence of Cellular tumor antigen p53 (Homo sapiens) (P04637 whole entry, looked up): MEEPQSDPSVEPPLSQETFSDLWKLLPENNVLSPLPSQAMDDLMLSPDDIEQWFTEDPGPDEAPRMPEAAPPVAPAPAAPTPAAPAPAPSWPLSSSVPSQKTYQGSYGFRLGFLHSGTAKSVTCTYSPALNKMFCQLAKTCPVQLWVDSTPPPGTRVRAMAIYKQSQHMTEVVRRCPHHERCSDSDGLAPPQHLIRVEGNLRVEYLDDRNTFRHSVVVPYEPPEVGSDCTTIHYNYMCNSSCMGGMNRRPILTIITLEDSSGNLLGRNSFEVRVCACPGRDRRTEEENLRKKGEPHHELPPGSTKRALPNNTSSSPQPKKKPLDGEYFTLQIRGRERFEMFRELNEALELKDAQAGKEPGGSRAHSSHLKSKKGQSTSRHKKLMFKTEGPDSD

| SMILES | AC50 | outcome |
| --- | --- | --- |
| O=[N+]([O-])/N=C1\NCCN1Cc1ccc(Cl)nc1 | 50 µM (active) |  |
| COP(=S)(OC)Oc1ccc(SC)c(C)c1 |  | inactive |
| CC(C)OC(=O)Nc1cccc(Cl)c1 |  | inactive |
| CCC(C)Nc1c([N+](=O)[O-])cc(C(C)(C)C)cc1[N+](=O)[O-] (configuration not stated) |  | inactive |
| Oc1ccc(Cl)cc1Cc1ccccc1 | 78.1 µM (active) and 50.5 µM (active) and 87.7 µM (active) |  |
| COP(=O)(OC)OC=C(Cl)Cl |  | inactive |
| ClC1C(Cl)C(Cl)C(Cl)C(Cl)C1Cl (configuration not stated) |  | inactive |

Read-out: Cellular tumor antigen p53 (Homo sapiens) (UniProt P04637)
Assay: LTEA_HepaRG_TP53: Life Technologies and Expression Analysis (LTEA) Assay for Tumor Protein P53 (TP53) using HepaRG (AID 2283537)
Conditions: mRNA level, 48 h; actives raise or lower the signal
Method in brief: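 Differentiated HepaRG cells in serum-free induction medium exposed 48 h in duplicate to 8 half-log concentrations, top 100 uM, 0.5% DMSO. TP53 mRNA by TaqMan qRT-PCR (Fluidigm), normalized to ACTB, GAPDH, POLR2A; fitted bidirectionally versus DMSO.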

| SMILES | outcome | AC50 |
| --- | --- | --- |
| CCN(CC)C(=O)SCc1ccc(Cl)cc1 | inactive |  |
| COP(=S)(OC)Oc1ccc(SC)c(C)c1 | inactive |  |
| CCC(C)(C)C(=O)OC1=C(c2ccc(Cl)cc2Cl)C(=O)OC12CCCCC2 | inactive |  |
| CC(C)OC(=O)Nc1cccc(Cl)c1 | inactive |  |
| Oc1cc(Cl)ccc1Oc1ccc(Cl)cc1Cl | inactive |  |
| CNC(=O)Oc1cccc(N=CN(C)C)c1 | inactive |  |
| O=S(=O)(O)C(F)(F)C(F)(F)C(F)(F)C(F)(F)C(F)(F)C(F)(F)C(F)(F)C(F)(F)F |  | 50 µM (active) and 48 µM (active) |
| CCc1ccc(C(=O)NN(C(=O)c2cc(C)cc(C)c2)C(C)(C)C)cc1 | inactive |  |
| O=C(O)C(F)(F)C(F)(F)C(F)(F)C(F)(F)C(F)(F)C(F)(F)C(F)(F)F | inactive | 12.3 µM (active) |
| O=C1c2ccccc2C(=O)N1SC(Cl)(Cl)Cl | inactive |  |
| Oc1ccc(Cl)cc1Cc1ccccc1 | inactive |  |
| O=[N+]([O-])c1c(Cl)c(Cl)c(Cl)c(Cl)c1Cl | inactive |  |
| CNC(=O)Oc1ccccc1OC(C)C | inactive |  |
| CC(C)(C)C(O)C(Oc1ccc(Cl)cc1)n1cncn1 (configuration not stated) | inactive | 0.354 µM (active) |
| CN1CSC(=S)N(C)C1 | inactive |  |
| OCCOc1ccccc1 | inactive |  |
| CC1(c2ccc(Oc3ccccc3)cc2)OC(=O)N(Nc2ccccc2)C1=O (configuration not stated) |  | 12.9 µM (active) |
| ClC1C(Cl)C(Cl)C(Cl)C(Cl)C1Cl (configuration not stated) | inactive |  |
| N#Cc1c(Cl)c(Cl)c(Cl)c(C#N)c1Cl | inactive |  |
| COc1nn(CSP(=S)(OC)OC)c(=O)s1 | inactive |  |

Read-out: UDP glucuronosyltransferase (UGT1A1), UGT1A1 (gene 54658)
Assay: LTEA_HepaRG_UGT1A1: Life Technologies and Expression Analysis (LTEA) Assay for UDP glucuronosyltransferase (UGT1A1) using HepaRG (AID 2283538)
Conditions: mRNA level, 48 h; actives raise or lower the signal
Method in brief: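 Readout is UGT1A1 transcript level by qRT-PCR, normalized to three housekeeping genes, after 48 h chemical treatment of HepaRG cells. Concentrations ran from 100 uM down in half-log steps with 0.5% DMSO, and gain or loss relative to DMSO was fitted.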

| SMILES | outcome | AC50 |
| --- | --- | --- |
| CCN(CC)C(=O)SCc1ccc(Cl)cc1 | inactive |  |
| O=[N+]([O-])/N=C1\NCCN1Cc1ccc(Cl)nc1 | inactive |  |
| COP(=S)(OC)Oc1ccc(SC)c(C)c1 |  | 25.2 µM (active) |
| CCC(C)(C)C(=O)OC1=C(c2ccc(Cl)cc2Cl)C(=O)OC12CCCCC2 | inactive |  |
| CC(C)OC(=O)Nc1cccc(Cl)c1 | inactive |  |
| CCC(C)Nc1c([N+](=O)[O-])cc(C(C)(C)C)cc1[N+](=O)[O-] (configuration not stated) |  | 13.1 µM (active) |
| Oc1cc(Cl)ccc1Oc1ccc(Cl)cc1Cl | inactive |  |
| CNC(=O)Oc1cccc(N=CN(C)C)c1 | inactive |  |
| O=S(=O)(O)C(F)(F)C(F)(F)C(F)(F)C(F)(F)C(F)(F)C(F)(F)C(F)(F)C(F)(F)F |  | 12.9 µM (active) and 11.5 µM (active) and 11.9 µM (active) |
| CCc1ccc(C(=O)NN(C(=O)c2cc(C)cc(C)c2)C(C)(C)C)cc1 |  | 12.3 µM (active) |
| O=C(O)C(F)(F)C(F)(F)C(F)(F)C(F)(F)C(F)(F)C(F)(F)C(F)(F)F |  | 3.11 µM (active) and 7.73 µM (active) |
| O=C1c2ccccc2C(=O)N1SC(Cl)(Cl)Cl | inactive |  |
| Oc1ccc(Cl)cc1Cc1ccccc1 | inactive |  |
| COP(=O)(OC)OC=C(Cl)Cl | inactive |  |
| O=[N+]([O-])c1c(Cl)c(Cl)c(Cl)c(Cl)c1Cl |  | 17.2 µM (active) |
| CNC(=O)Oc1ccccc1OC(C)C |  | 0.633 µM (active) |
| CC(C)(C)C(O)C(Oc1ccc(Cl)cc1)n1cncn1 (configuration not stated) |  | 3.12 µM (active) and 2.49 µM (active) and 3.05 µM (active) |
| CN1CSC(=S)N(C)C1 | inactive |  |
| OCCOc1ccccc1 | inactive |  |
| CC1(c2ccc(Oc3ccccc3)cc2)OC(=O)N(Nc2ccccc2)C1=O (configuration not stated) | inactive |  |
| ClC1C(Cl)C(Cl)C(Cl)C(Cl)C1Cl (configuration not stated) |  | 780 nM (active) and 3.95 µM (active) |
| N#Cc1c(Cl)c(Cl)c(Cl)c(C#N)c1Cl | inactive |  |
| COc1nn(CSP(=S)(OC)OC)c(=O)s1 |  | 15.1 µM (active) |
